Source: the supplement of paper PMC9492666
Counter-ions that a name gives are not always drawn.

Test system: MDA-MB-231
Assay: relative cell viability, compound + erastin, vs DMSO (fraction of DMSO control); higher = less growth inhibition
Conditions: 72 h
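Also: viability read by CCK-8 kit in 96-well plates, part of a combination screen pairing lipid-metabolism-targeting compounds with erastin.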

Structure (SMILES) | relative cell viability
C[C@H](CCCC(C)(C)O)[C@H]1CC[C@H]2[C@@H]3CC=C4C[C@@H](O)CC[C@]4(C)[C@H]3CC[C@]12C [25-Hydroxycholesterol] + CCOc1ccccc1-n1c(C(C)N2CCN(C(=O)COc3ccc(Cl)cc3)CC2)nc2ccccc2c1=O [erastin] | 0.483
CN1CCN(C(=O)C2C(C(=O)O)[C@H]3CC[C@@H]2O3)CC1 (stereo partly drawn) + CCOc1ccccc1-n1c(C(C)N2CCN(C(=O)COc3ccc(Cl)cc3)CC2)nc2ccccc2c1=O [erastin] | 0.394
CC(C)CCC[C@@H](C)[C@H]1CC[C@H]2[C@@H]3CCC4=CC(=NO)CC[C@]4(C)[C@H]3CC[C@]12C [Olesoxime] + CCOc1ccccc1-n1c(C(C)N2CCN(C(=O)COc3ccc(Cl)cc3)CC2)nc2ccccc2c1=O [erastin] | 0.663
O=C(c1ccc(-c2nc3ccc(F)cc3o2)cc1)N1CCN(C(=O)C2(O)CC2)CC1 + CCOc1ccccc1-n1c(C(C)N2CCN(C(=O)COc3ccc(Cl)cc3)CC2)nc2ccccc2c1=O [erastin] | 0.823
O=C(O)CCn1c2c(c3ccccc31)C[C@H](NS(=O)(=O)c1ccc(F)cc1)CC2 [Ramatroban] + CCOc1ccccc1-n1c(C(C)N2CCN(C(=O)COc3ccc(Cl)cc3)CC2)nc2ccccc2c1=O [erastin] | 0.806
O=c1oc2ccccc2cc1O [3-Hydroxycoumarin] + CCOc1ccccc1-n1c(C(C)N2CCN(C(=O)COc3ccc(Cl)cc3)CC2)nc2ccccc2c1=O [erastin] | 0.741
NNC(=O)c1nn(Cc2ccc(Cl)cc2Cl)c2ccccc12 [Adjudin] + CCOc1ccccc1-n1c(C(C)N2CCN(C(=O)COc3ccc(Cl)cc3)CC2)nc2ccccc2c1=O [erastin] | 0.711
CCC1C(O)C2C3CCC(C(C)CCO)C3(C)CCC2C2(C)CCC(O)CC12 (stereo not drawn) + CCOc1ccccc1-n1c(C(C)N2CCN(C(=O)COc3ccc(Cl)cc3)CC2)nc2ccccc2c1=O [erastin] | 0.58
Cc1cccc(Nc2cc(Cl)nc(SCC(=O)O)n2)c1C [Pirinixic Acid] + CCOc1ccccc1-n1c(C(C)N2CCN(C(=O)COc3ccc(Cl)cc3)CC2)nc2ccccc2c1=O [erastin] | 0.74
CCN(CC)Cc1ccc(C(=O)N(CCc2ccccc2OC)[C@@H]2CCNC2)cc1 + CCOc1ccccc1-n1c(C(C)N2CCN(C(=O)COc3ccc(Cl)cc3)CC2)nc2ccccc2c1=O [erastin] | 0.726
Nc1ncnc2c1ncn2[C@@H]1O[C@H](COP(=O)(O)O)[C@@H](O)[C@H]1O [Adenosine 5'-monophosphate] + CCOc1ccccc1-n1c(C(C)N2CCN(C(=O)COc3ccc(Cl)cc3)CC2)nc2ccccc2c1=O [erastin] | 0.716
CCCc1c(-c2ccccc2)[nH]n(-c2ccccn2)c1=O [APX-115 free base] + CCOc1ccccc1-n1c(C(C)N2CCN(C(=O)COc3ccc(Cl)cc3)CC2)nc2ccccc2c1=O [erastin] | 0.625
O=P(O)(O)OC(CO)CO [β-Glycerol phosphate disodium salt pentahydrate] + CCOc1ccccc1-n1c(C(C)N2CCN(C(=O)COc3ccc(Cl)cc3)CC2)nc2ccccc2c1=O [erastin] | 0.527
COc1cccc(CNc2ccc(S(=O)(=O)Nc3nc4ccccc4s3)cc2)c1O + CCOc1ccccc1-n1c(C(C)N2CCN(C(=O)COc3ccc(Cl)cc3)CC2)nc2ccccc2c1=O [erastin] | 0.68
CCN(CC)CCCC(C)Nc1c2ccc(Cl)cc2nc2ccc(OC)cc12 (stereo not drawn) [Quinacrine dihydrochloride] + CCOc1ccccc1-n1c(C(C)N2CCN(C(=O)COc3ccc(Cl)cc3)CC2)nc2ccccc2c1=O [erastin] | 0.299
NC(=O)c1ncn([C@@H]2O[C@H](CO)[C@@H](O)[C@H]2O)c1N [AICAR (Acadesine)] + CCOc1ccccc1-n1c(C(C)N2CCN(C(=O)COc3ccc(Cl)cc3)CC2)nc2ccccc2c1=O [erastin] | 0.973
Cc1nc2c([nH]1)c(=O)n(C)c(=O)n2Cc1ccco1 [Furafylline] + CCOc1ccccc1-n1c(C(C)N2CCN(C(=O)COc3ccc(Cl)cc3)CC2)nc2ccccc2c1=O [erastin] | 0.767
CC1=C(C)C(=O)C(C(CCCCCC(=O)O)c2ccccc2)=C(C)C1=O (stereo not drawn) [Seratrodast] + CCOc1ccccc1-n1c(C(C)N2CCN(C(=O)COc3ccc(Cl)cc3)CC2)nc2ccccc2c1=O [erastin] | 0.567
